Source: PubChem BioAssay (NCI)
About 79,000 compounds went through this panel and 15% of them were active in at least one assay; those are over-represented in the sample as a whole. Activity calls are given as the source filed them. Rule as the data show it: active = growth inhibition above about 70%; inactive = the rest.

Assays:
[1] = NCI Yeast Anticancer Drug Screen. Data for the wt1 strain (AID 149);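 also: 0% = growth of vehicle-treated wt1 cultures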; settings: S. cerevisiae wt1 strain (SPY 50644) growth inhibition, stronger effect = higher value
Procedure, shortened: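 Vehicle-normalised growth inhibition; strain wt1; compound exposure.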

[2] = NCI Yeast Anticancer Drug Screen. Data for the rad50EPP+ strain (AID 151);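 also: 0% = growth of vehicle-treated control cultures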; settings: S. cerevisiae rad50 mutant strain, stronger effect = higher value
Procedure, shortened: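 Yeast strain carrying rad50 alteration (rad50EPP+) exposed to compounds; growth inhibition measured relative to vehicle-treated controls.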

[3] = NCI Yeast Anticancer Drug Screen. Data for the rad50 strain (AID 155);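 also: 0% = growth of vehicle-only cultures of the same strain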; settings: S. cerevisiae rad50 strain growth inhibition, stronger effect = higher value
Procedure, shortened: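 A DNA repair-deficient yeast mutant serves as the test organism; compound-induced growth inhibition is calculated against vehicle-treated cells.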

[4] = NCI Yeast Anticancer Drug Screen. Data for the mec2-1 strain (AID 157); settings: S. cerevisiae mec2-1 strain, stronger effect = higher value
Procedure, shortened: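 mec2-1 yeast strain, carrying an alteration in DNA damage repair or cell cycle control, was exposed to compounds; growth inhibition was measured relative to vehicle-treated controls.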

[5] = NCI Yeast Anticancer Drug Screen. Data for the rad14 strain (AID 159);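 also: 0% = growth of vehicle-treated control cultures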; settings: S. cerevisiae rad14 strain growth inhibition, stronger effect = higher value
Procedure, shortened: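 Vehicle-treated cultures served as the baseline for growth inhibition of a DNA repair-mutant yeast strain exposed to each compound.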

[6] = NCI Yeast Anticancer Drug Screen. Data for the sgs1 mgt1 strain (AID 161);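 also: 0% = growth of cultures given vehicle only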; settings: S. cerevisiae sgs1 mgt1 strain, stronger effect = higher value
Procedure, shortened: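 Growth of a repair-deficient yeast mutant was monitored after compound treatment and expressed as inhibition relative to vehicle-treated cultures.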

[7] = NCI Yeast Anticancer Drug Screen. Data for the CLN2oe strain (AID 163);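 also: 0% = growth of vehicle-only control cultures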; settings: S. cerevisiae CLN2oe strain, stronger effect = higher value
Procedure, shortened: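 Yeast cells carrying a defined cell-cycle control alteration were exposed to test compounds. Growth inhibition was scored against vehicle-treated control cultures.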

[8] = NCI Yeast Anticancer Drug Screen. Data for the cln2 rad14 strain (AID 165);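 also: 0% = growth equal to vehicle treated cultures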; settings: S. cerevisiae cln2 rad14 strain, stronger effect = higher value
Procedure, shortened: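 Yeast carrying cln2 and rad14 alterations (cell cycle control and DNA damage repair) were exposed to compounds. Growth inhibition was measured against vehicle-treated controls.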

[9] = NCI Yeast Anticancer Drug Screen. Data for the wt2 strain (AID 169);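 also: 0% = growth of vehicle-treated yeast cultures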; settings: S. cerevisiae wt2 strain growth inhibition, stronger effect = higher value
Procedure, shortened: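 Yeast cells were exposed to test compounds, and growth inhibition was measured relative to vehicle-treated controls.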

[10] = NCI Yeast Anticancer Drug Screen. Data for the mlh1 strain (AID 171);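 also: 0% = growth of vehicle-treated control cultures of the same strain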; settings: S. cerevisiae mlh1 strain growth inhibition, stronger effect = higher value
Procedure, shortened: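 Yeast carrying a defined genetic alteration in DNA damage repair or cell cycle control were exposed to test compounds. Growth inhibition was measured relative to vehicle-treated controls.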

[11] = NCI Yeast Anticancer Drug Screen. Data for the mlh1 rad18 strain (AID 175); settings: S. cerevisiae mlh1 rad18 strain growth inhibition, stronger effect = higher value
Procedure, shortened: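 Growth inhibition of the yeast strain was measured after compound exposure and expressed relative to vehicle-treated controls. The strain carries defined defects in DNA damage repair.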

[12] = NCI Yeast Anticancer Drug Screen. Data for the rad18 strain (AID 177); settings: S. cerevisiae rad18 mutant growth inhibition, stronger effect = higher value
Procedure, shortened: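 Yeast carrying a defined DNA damage repair alteration were exposed to compounds. Growth inhibition was expressed relative to vehicle-treated controls.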

[13] = at 5.0 µM (retest, dose inferred, filed as 0.5)
[14] = at 50.0 µM (retest, dose inferred, filed as 5.0)

Measured: growth inhibition

O=c1oc(C(C(F)(F)F)C(F)(F)F)nc2ccccc12
inactive: [1]; at 1.2 µM 4% | [1]; at 3.7 µM 24% | [1]; at 11.0 µM 20% | [1]; at 33.0 µM 23% | [1]; at 100.0 µM 27% | [2]; at 1.2 µM 22% | [2]; at 3.7 µM 30% | [2]; at 11.0 µM 35% | [2]; at 33.0 µM 43% | [2]; at 100.0 µM 51% | [3]; at 1.2 µM 33% | [3]; at 3.7 µM 27% | [3]; [13] 10% | [3]; at 11.0 µM 25% | [3]; at 33.0 µM 29% | [3]; at 50.0 µM 36.1% | [3]; at 100.0 µM 29% | [4]; at 1.2 µM 13% | [4]; at 3.7 µM 27% | [4]; [13] 7% | [4]; at 11.0 µM 23% | [4]; at 33.0 µM 29% | [4]; at 100.0 µM 34% | [5]; at 1.2 µM 16% | [5]; at 3.7 µM 21% | [5]; at 11.0 µM 26% | [5]; at 33.0 µM 29% | [5]; at 100.0 µM 42% | [6]; [13] -5% | [6]; [14] 12% | [6]; at 50.0 µM 12.7% | [7]; at 1.2 µM 18% | [7]; at 3.7 µM 12% | [7]; at 11.0 µM 26% | [7]; at 33.0 µM 1% | [7]; at 100.0 µM 15% | [8]; [13] 23% | [8]; [14] 33% | [8]; at 50.0 µM 12.3% | [9]; at 1.2 µM -3% | [9]; at 3.7 µM -5% | [9]; at 11.0 µM -7% | [9]; at 33.0 µM 2% | [9]; at 100.0 µM 32% | [10]; at 1.2 µM 16% | [10]; at 3.7 µM 12% | [10]; at 11.0 µM 17% | [10]; at 33.0 µM 20% | [10]; at 100.0 µM 32% | [11]; [13] 15% | [11]; at 50.0 µM 50.6% | [12]; at 1.2 µM 22% | [12]; at 3.7 µM 15% | [12]; at 11.0 µM 20% | [12]; at 33.0 µM 19% | [12]; at 100.0 µM 30%
active: [3]; [14] 72% | [4]; [14] 83% | [4]; at 50.0 µM 70.2% | [11]; [14] 88%
